Data published in article PMC12864922, “TDP-43 directly inhibits mRNA accumulation in neurites through modulation of mRNA stability”.
The full ranking holds about 9,900 sequences; the median of “r (bound/input frequency ratio)” is about 0.7, and the highest 2% start at about 6.5. The list comes from a sample in which the highest values are over-represented; it also holds similar and randomly drawn sequences.

B1: ENSMUSG00000031028.589|Tub (ssRNA)
RNA: GGGAGUUCUACAGUCCGACGAUCGCUUCGAUAUCCGCAUGCUAUUUCUUUCAGUUUAUGGCCACCUGCCCAAAUUGACUUCCAGCUUACAAUCUUCUGUCAUUUCAAGAUCGUAAGAAGUACUGGGAUGGGUUUGAGUUUUCAGCACAGAGGCGAGUUGAUCUAGGAGCAUACAACUGUACUGAGCAGCUAGAGCAUUUGAGCAACCCAUGUAAUCUUUGUGUUUCCCUCCCUGUAAGAAGGCCUGUCAGAGCUUGCUGUAGGAGUUAGGGUAAAUGAAAGUUAGUCCUGGCUCUCAUCACCACUCUUGCGGUCGCACUAGUGUGGAAUUCUCGGGUGUCAAGG
B2: ENSMUSG00000004113.44|Cacna1b (ssRNA)
RNA: GGGAGUUCUACAGUCCGACGAUCGCUUCGAUAUCCGCAUGCUAUCCGCCGUGUACCCAAUGGCUAUCACUGCACUUUGGGACUCAGCACUGGCGUCCGGGCGCGGCACAGCUACCACCACCCCGAUCAGGACCACUGGUGCUAGCUGCACCACGACCACCCAUGUACCAGCUCCAUGGGUGAGGGUUCCAGUUGAUGAGUUUUAUCAUCCGCUCUGGGCUGUGGGGUCACAGCCCUGGGAGGAGGGCCCUCACAUCUCGGCCUCUGUGGUGGAGGCUCCUGCUUCCCUCCCUCCCUCCCUUUUCUCUUGCGGUCGCACUAGUGUGGAAUUCUCGGGUGUCAAGG
B3: ENSMUSG00000031028.188|Tub (ssRNA)
RNA: GGGAGUUCUACAGUCCGACGAUCGCUUCGAUAUCCGCAUGCUAUUAAUGGCAGAGUUGAGAACCUCAAAUUCUUUUGUUCCUACUGUUGCCCAGAAACUAGACUCUCUGACCUGCUAGGGUCUAUUCUGCAUGUCCUUUCUCUUCCCAGUUCCAGAGAUGAAACCCCUCCGAGUUAAUGUAUAAGGUUGGAAACCUUUCAGUAGGGAAUCAGGCAGUUCCCUGUUGAAAGUUGUCUGAGUUUUUGCACACCAUUCUGAUCUGAUGUGGCCUGUGCCUGGCUCCUCUAUGAGGACUUCGAGCUGCUCUUGCGGUCGCACUAGUGUGGAAUUCUCGGGUGUCAAGG
B4: ENSMUSG00000029028.242|Lrrc47 (ssRNA)
RNA: GGGAGUUCUACAGUCCGACGAUCGCUUCGAUAUCCGCAUGCUAGUCAGAACUAGUGAAGCUCCAGGCUCCUCGUGGCAGACCCUGGACAACGCUGGUAGCUGUUCUCCAUGAGACACGGCUGCUCACAGGUCCCUUUGAGUGGCUGUGGCAAGUACUCACCUACUAAGUGUUUAGGGUGGAGCUAUCCUGUGCUCACCCUGUCUCCCCCCAGUUCCUGCUGUUCCCUCCAGCCCAGCCCAGCCCAGGUGUGAGAUUCAUUGAGAUUUUUGAAACUGUUUUUACAGAUUCAAGCAGAACGCCUCCUCUUGCGGUCGCACUAGUGUGGAAUUCUCGGGUGUCAAGG
B5: ENSMUSG00000058297.76|Spock2 (ssRNA)
RNA: GGGAGUUCUACAGUCCGACGAUCGCUUCGAUAUCCGCAUGCUACUGAUCCUGCCCCUCAGCCCAACACCUGGAAUCCCUGCCCUGCCUAAUCAGCCCUACCCCAUCCUGCCUUUCUUCCUUCCUCUUCUGAGGCCAGGGAGAGGGAGGGAGGGCAGGCAGCUGAAAGCUGAGCGUCCUCCCCAAAUUGGGCUGAUUUGAUAUGAAAGCCCCACCACGGUCUUGUGGUGAUGAGGCAGGACCUGUACACACAGCAAGGCUUACUAUCCGUCUCCUGACAUCCGAAGAGCUCGUCGCAGGUGUGUCUCUUGCGGUCGCACUAGUGUGGAAUUCUCGGGUGUCAAGG
B6: ENSMUSG00000061578.198|Ksr2 (ssRNA)
RNA: GGGAGUUCUACAGUCCGACGAUCGCUUCGAUAUCCGCAUGCUAGGCACAGAGUGAAUGGGAAGGAGAGCCCUGAGGUCACUGGUCCACAUGCCCAAAGCCAUGCCCCCCAGUGAUCAGACCUGACACAAGAGGCAAAGCUGUCCCUAAGCAGAGAAUUAGCAGGGUUAGCCAGACAGCAAAAUCCAUGUAAACAUACAAAACCACCCCCCCUUUUUGAGUGGCCCUAUUGGAUGUACACACUAGGACCAAGCACGGGUCCAAAGCAGGAAGACUGAUUGACAGUAGUCACACUUCUAGAGAGACUCUUGCGGUCGCACUAGUGUGGAAUUCUCGGGUGUCAAGG
B7: ENSMUSG00000022095.7|Fam160b2|99:103 (ssRNA)
RNA: GGGAGUUCUACAGUCCGACGAUCGCUUCGAUAUCCGCAUGCUAGUCAAGUUUCCCCCACACGGUCCUUACCUGAACUUCUCUCCACCUCCAGAAGGGCAAGUCUGAGCCAGGAGCAUGACGGGUGGGGGAAGAUUCCUGCCACACAACUUCUGCCCACGGGCAGUCUCCUGCCUGGCCAUGCUGCCACUCUGUCCUCCAUGCCGGGGACUUCAGCUGCAGGACACCUCACCUGUUGACCCCACGAGCUGAGGUUUCAAGGAGGUGCUGGCUCCUAAGGCAGUGGUAUUCUUGGAGCCUUUUAGCUCUUGCGGUCGCACUAGUGUGGAAUUCUCGGGUGUCAAGG
B8: ENSMUSG00000004113.288|Cacna1b (ssRNA)
RNA: GGGAGUUCUACAGUCCGACGAUCGCUUCGAUAUCCGCAUGCUAAAAACCCAUGCUCAGGAAGGUGUUCAGUGUGCACAGAUAGCUGGGAGGCCACGAGAGAAAGGUUGCACACAGACAGGCAGGCACUCCUUGGUGUGGUCUCUCUGUUUUGAAACUUCUGAUGACUUCUUGGUGGCUUGUUGUCUUCUACCCCAUGUUUCUCACAGGAUCUGUGUGUGUGUGUGUGUGUGUGUGUGUGUGUGUGUGUGUGUGUGUUAGCAUGUGUGUAUUAGCGUGUGUGAGUGUGUGAGCAUGCACGAGUCCUCUUGCGGUCGCACUAGUGUGGAAUUCUCGGGUGUCAAGG
B9: ENSMUSG00000004113.284|Cacna1b (ssRNA)
RNA: GGGAGUUCUACAGUCCGACGAUCGCUUCGAUAUCCGCAUGCUAACCUCAUGGCUGCUUUGCAAAGGGAAAACCCAUGCUCAGGAAGGUGUUCAGUGUGCACAGAUAGCUGGGAGGCCACGAGAGAAAGGUUGCACACAGACAGGCAGGCACUCCUUGGUGUGGUCUCUCUGUUUUGAAACUUCUGAUGACUUCUUGGUGGCUUGUUGUCUUCUACCCCAUGUUUCUCACAGGAUCUGUGUGUGUGUGUGUGUGUGUGUGUGUGUGUGUGUGUGUGUGUGUUAGCAUGUGUGUAUUAGCGUGUGCUCUUGCGGUCGCACUAGUGUGGAAUUCUCGGGUGUCAAGG
B10: ENSMUSG00000004113.285|Cacna1b (ssRNA)
RNA: GGGAGUUCUACAGUCCGACGAUCGCUUCGAUAUCCGCAUGCUAUGGCUGCUUUGCAAAGGGAAAACCCAUGCUCAGGAAGGUGUUCAGUGUGCACAGAUAGCUGGGAGGCCACGAGAGAAAGGUUGCACACAGACAGGCAGGCACUCCUUGGUGUGGUCUCUCUGUUUUGAAACUUCUGAUGACUUCUUGGUGGCUUGUUGUCUUCUACCCCAUGUUUCUCACAGGAUCUGUGUGUGUGUGUGUGUGUGUGUGUGUGUGUGUGUGUGUGUGUGUUAGCAUGUGUGUAUUAGCGUGUGUGAGUGCUCUUGCGGUCGCACUAGUGUGGAAUUCUCGGGUGUCAAGG
B11: ENSMUSG00000004113.289|Cacna1b (ssRNA)
RNA: GGGAGUUCUACAGUCCGACGAUCGCUUCGAUAUCCGCAUGCUACAUGCUCAGGAAGGUGUUCAGUGUGCACAGAUAGCUGGGAGGCCACGAGAGAAAGGUUGCACACAGACAGGCAGGCACUCCUUGGUGUGGUCUCUCUGUUUUGAAACUUCUGAUGACUUCUUGGUGGCUUGUUGUCUUCUACCCCAUGUUUCUCACAGGAUCUGUGUGUGUGUGUGUGUGUGUGUGUGUGUGUGUGUGUGUGUGUGUUAGCAUGUGUGUAUUAGCGUGUGUGAGUGUGUGAGCAUGCACGAGUCAUAGGACUCUUGCGGUCGCACUAGUGUGGAAUUCUCGGGUGUCAAGG
B12: ENSMUSG00000004113.287|Cacna1b (ssRNA)
RNA: GGGAGUUCUACAGUCCGACGAUCGCUUCGAUAUCCGCAUGCUAAAAGGGAAAACCCAUGCUCAGGAAGGUGUUCAGUGUGCACAGAUAGCUGGGAGGCCACGAGAGAAAGGUUGCACACAGACAGGCAGGCACUCCUUGGUGUGGUCUCUCUGUUUUGAAACUUCUGAUGACUUCUUGGUGGCUUGUUGUCUUCUACCCCAUGUUUCUCACAGGAUCUGUGUGUGUGUGUGUGUGUGUGUGUGUGUGUGUGUGUGUGUGUGUUAGCAUGUGUGUAUUAGCGUGUGUGAGUGUGUGAGCAUGCACUCUUGCGGUCGCACUAGUGUGGAAUUCUCGGGUGUCAAGG
B13: ENSMUSG00000004113.286|Cacna1b (ssRNA)
RNA: GGGAGUUCUACAGUCCGACGAUCGCUUCGAUAUCCGCAUGCUACUUUGCAAAGGGAAAACCCAUGCUCAGGAAGGUGUUCAGUGUGCACAGAUAGCUGGGAGGCCACGAGAGAAAGGUUGCACACAGACAGGCAGGCACUCCUUGGUGUGGUCUCUCUGUUUUGAAACUUCUGAUGACUUCUUGGUGGCUUGUUGUCUUCUACCCCAUGUUUCUCACAGGAUCUGUGUGUGUGUGUGUGUGUGUGUGUGUGUGUGUGUGUGUGUGUGUUAGCAUGUGUGUAUUAGCGUGUGUGAGUGUGUGAGCUCUUGCGGUCGCACUAGUGUGGAAUUCUCGGGUGUCAAGG

Target: TDP-43 (Homo sapiens, UniProt Q13148 1-414)
Assay: RNA Bind-n-Seq with designed 260-mer pool; 25 mM Tris-HCl, 150 mM KCl, 3 mM MgCl2, BSA (printed 500 mg/mL), 20 units/mL SUPERase IN; pH not stated; 500 nM RNA pool, 1 h, 4 C; TDP-43 5, 50, 500 nM; high values mean tight binding
Conditions: protein: recombinant; tags: SBP (GST cleaved off with PreScission; pGEX-GST-SBP)
Outline: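 The incubation lasted 1 h at 4 °C and used 500 nM of an in vitro-transcribed 260-nt 3′ UTR oligo pool with recombinant SBP-tagged TDP-43 at 5, 50 or 500 nM immobilized on streptavidin beads. It took place in 25 mM Tris-HCl, 150 mM KCl, 3 mM MgCl2, BSA and SUPERase IN. Bound RNA was washed, eluted with biotin, converted to cDNA, PCR-amplified and sequenced to give R, each oligo's normalized abundance in the bound sample divided by that in input. Two independent protein batches provided the duplicates.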

Chain of TDP-43 (Q13148 whole entry): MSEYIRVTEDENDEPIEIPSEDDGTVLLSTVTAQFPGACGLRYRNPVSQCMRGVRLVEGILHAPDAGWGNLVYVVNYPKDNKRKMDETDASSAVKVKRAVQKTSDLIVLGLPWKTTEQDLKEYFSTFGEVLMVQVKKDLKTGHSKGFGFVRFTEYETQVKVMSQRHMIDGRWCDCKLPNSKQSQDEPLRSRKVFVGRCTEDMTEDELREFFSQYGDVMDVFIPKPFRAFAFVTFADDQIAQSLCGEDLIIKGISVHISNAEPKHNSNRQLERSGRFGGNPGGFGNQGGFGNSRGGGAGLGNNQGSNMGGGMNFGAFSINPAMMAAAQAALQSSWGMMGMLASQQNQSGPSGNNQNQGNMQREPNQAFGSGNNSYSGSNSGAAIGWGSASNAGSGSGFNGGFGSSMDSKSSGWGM

| Binder | binding signal |
| --- | --- |
| B1 | 0.299 R (bound/input frequency ratio) |
| B2 | 0.443 R (bound/input frequency ratio) |
| B3 | 1.12 R (bound/input frequency ratio) |
| B4 | 0.479 R (bound/input frequency ratio) |
| B5 | 0.827 R (bound/input frequency ratio) |
| B6 | 1.41 R (bound/input frequency ratio) |
| B7 | 0.238 R (bound/input frequency ratio) |
| B8 | 7.06 R (bound/input frequency ratio) |
| B9 | 6.3 R (bound/input frequency ratio) |
| B10 | 7.91 R (bound/input frequency ratio) |
| B11 | 5.06 R (bound/input frequency ratio) |
| B12 | 5.32 R (bound/input frequency ratio) |
| B13 | 6.11 R (bound/input frequency ratio) |
